# ChEMBL document CHEMBL3988442, “University of Dundee, Small-Polar-MMV Screening Library” (2021)
# For part of these data: Results with a measured potency or affinity are listed apart.
# Assays:
# Set-up in all cases: scale not given: direction of the effect not stated beside the values
# [1] = target: Protein translocase subunit SecA (Escherichia coli (strain K12)) (UniProt P10408); assay: Assay to Identify E. coli SecA ATPase Inhibitors; assay type: functional; conditions: 30 µM
# [2] = target: T1, Ubiquitin-activating enzyme e1, putative (Leishmania donovani (strain BPK282A1)) (UniProt E9BSI1); assay: Leishmania donovani Ubiquitin Activating Enzyme (LdE1); assay type: functional; conditions: 30 µM
# T1 sequence (whole entry): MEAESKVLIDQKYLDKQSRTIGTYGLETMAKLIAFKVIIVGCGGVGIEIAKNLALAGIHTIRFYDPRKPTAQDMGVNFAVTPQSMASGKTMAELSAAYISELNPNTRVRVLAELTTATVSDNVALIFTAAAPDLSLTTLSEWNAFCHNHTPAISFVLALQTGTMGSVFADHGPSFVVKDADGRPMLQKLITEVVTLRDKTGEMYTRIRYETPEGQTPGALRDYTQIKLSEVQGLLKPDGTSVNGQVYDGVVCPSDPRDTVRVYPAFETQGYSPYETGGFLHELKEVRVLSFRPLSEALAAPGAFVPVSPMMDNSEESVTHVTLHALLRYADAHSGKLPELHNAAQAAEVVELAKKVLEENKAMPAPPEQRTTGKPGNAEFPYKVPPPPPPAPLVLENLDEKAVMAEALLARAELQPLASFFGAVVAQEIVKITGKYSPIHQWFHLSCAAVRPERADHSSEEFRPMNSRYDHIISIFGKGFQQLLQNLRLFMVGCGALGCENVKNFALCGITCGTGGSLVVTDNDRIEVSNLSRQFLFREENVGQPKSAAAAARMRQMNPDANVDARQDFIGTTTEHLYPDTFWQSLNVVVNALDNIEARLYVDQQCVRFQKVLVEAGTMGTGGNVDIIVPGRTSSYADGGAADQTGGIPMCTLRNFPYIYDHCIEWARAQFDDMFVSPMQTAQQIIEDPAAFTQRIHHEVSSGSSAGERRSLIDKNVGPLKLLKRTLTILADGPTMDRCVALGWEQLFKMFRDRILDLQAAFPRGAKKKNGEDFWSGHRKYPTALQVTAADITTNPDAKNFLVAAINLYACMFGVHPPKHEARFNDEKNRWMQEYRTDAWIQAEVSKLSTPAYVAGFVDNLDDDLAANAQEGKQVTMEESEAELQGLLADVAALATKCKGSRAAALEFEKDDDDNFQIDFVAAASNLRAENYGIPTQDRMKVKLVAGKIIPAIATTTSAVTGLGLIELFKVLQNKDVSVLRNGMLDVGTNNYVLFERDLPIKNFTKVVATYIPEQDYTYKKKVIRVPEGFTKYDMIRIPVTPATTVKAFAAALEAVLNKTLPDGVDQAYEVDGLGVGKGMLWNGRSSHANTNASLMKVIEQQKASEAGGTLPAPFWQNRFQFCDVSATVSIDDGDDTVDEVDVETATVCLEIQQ
# [3] = target: AMP-activated protein kinase, AMPK (Homo sapiens) (UniProt P54646+O43741+P54619+Q9UGJ0+Q9Y478+Q13131+Q9UGI9); assay: AMP-dependent Kinase enzyme assay. An in vitro enzyme assay that detects ADP turnover that is directly proportional to AMPK activity. This uses naive AMPK that is activated during the assay with MK-8722; assay type: functional; conditions: 30 µM
# [4] = target: Sialic acid-binding Ig-like lectin 9 (Homo sapiens) (UniProt Q9Y336); assay: Hs-Siglec9 ALPHAscreen SOP 20170721; conditions: 10 µM
# Chain of Sialic acid-binding Ig-like lectin 9 (Homo sapiens) (Q9Y336 whole entry): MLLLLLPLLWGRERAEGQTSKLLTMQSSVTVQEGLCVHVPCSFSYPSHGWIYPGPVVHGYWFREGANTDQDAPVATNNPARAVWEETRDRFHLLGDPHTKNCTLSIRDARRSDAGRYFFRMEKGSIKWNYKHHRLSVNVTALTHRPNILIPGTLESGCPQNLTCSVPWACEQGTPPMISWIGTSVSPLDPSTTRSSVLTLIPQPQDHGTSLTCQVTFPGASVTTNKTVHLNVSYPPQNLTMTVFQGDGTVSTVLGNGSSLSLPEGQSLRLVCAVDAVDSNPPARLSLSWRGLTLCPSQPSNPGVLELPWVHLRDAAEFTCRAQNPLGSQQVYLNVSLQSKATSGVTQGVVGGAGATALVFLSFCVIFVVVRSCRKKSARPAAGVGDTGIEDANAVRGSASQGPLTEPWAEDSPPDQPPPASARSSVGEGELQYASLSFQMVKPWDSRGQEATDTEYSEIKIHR
# [5] = test system: Trypanosoma cruzi; assay: Trypanosoma cruzi phosphomannomutase and mannose-1-phosphate guanylyltransferase assay; assay type: functional; conditions: 10 µM
# [6] = target: T2, Arginase-2, mitochondrial (Homo sapiens) (UniProt P78540); assay: in vitro enzyme assay to detect the production of urea directly proportional to the activity of Arginase II; assay type: functional; conditions: 33.3 µM; note: in the data most compounds retested in dose-response had high values
# T2 sequence (whole entry): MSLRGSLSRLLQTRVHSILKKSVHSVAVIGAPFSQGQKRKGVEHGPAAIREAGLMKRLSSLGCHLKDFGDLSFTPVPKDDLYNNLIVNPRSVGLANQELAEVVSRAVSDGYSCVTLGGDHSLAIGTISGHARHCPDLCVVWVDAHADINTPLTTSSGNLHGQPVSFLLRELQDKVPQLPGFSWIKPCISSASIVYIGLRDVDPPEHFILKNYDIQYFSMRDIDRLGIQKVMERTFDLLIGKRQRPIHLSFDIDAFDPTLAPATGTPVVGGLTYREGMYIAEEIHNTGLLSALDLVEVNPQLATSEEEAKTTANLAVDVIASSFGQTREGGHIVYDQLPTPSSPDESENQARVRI
# [7] = target: T3, Proteasome subunit beta (Trypanosoma cruzi) (UniProt O96673); assay: Trypanosoma cruzi proteasome chymotrypsin-like activity (TcProtChymo) assay.; note: in the data most compounds retested in dose-response had high values; assay type: functional; conditions: 9.37 µM
# T3 sequence (whole entry): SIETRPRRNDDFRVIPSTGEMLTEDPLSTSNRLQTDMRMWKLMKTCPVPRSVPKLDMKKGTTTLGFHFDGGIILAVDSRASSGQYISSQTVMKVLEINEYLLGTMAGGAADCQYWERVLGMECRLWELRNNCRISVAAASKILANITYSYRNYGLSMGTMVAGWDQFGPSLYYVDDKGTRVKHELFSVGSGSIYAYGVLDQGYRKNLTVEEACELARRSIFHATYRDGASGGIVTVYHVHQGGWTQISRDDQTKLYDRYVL
# [8] = species on record: Homo sapiens; assay: To identify inhibition of the IFN signalling (Jak-Stat) pathway via expression of an eGFP reporter gene under the control of an IFN-stimulated response element (ISRE) containing MxA promoter.; assay type: functional; conditions: 30 µM
# [9] = target: T4, Tyrosyl-tRNA synthetase, putative (Trypanosoma cruzi (strain CL Brener)) (UniProt Q4DSP6); assay: Trypanosoma cruzi tyrosyl tRNA synthetase (TcYRS) _High Tyrosine SOP; assay type: functional; conditions: 30 µM; note: in the data most compounds retested in dose-response had high values
# T4 sequence (whole entry): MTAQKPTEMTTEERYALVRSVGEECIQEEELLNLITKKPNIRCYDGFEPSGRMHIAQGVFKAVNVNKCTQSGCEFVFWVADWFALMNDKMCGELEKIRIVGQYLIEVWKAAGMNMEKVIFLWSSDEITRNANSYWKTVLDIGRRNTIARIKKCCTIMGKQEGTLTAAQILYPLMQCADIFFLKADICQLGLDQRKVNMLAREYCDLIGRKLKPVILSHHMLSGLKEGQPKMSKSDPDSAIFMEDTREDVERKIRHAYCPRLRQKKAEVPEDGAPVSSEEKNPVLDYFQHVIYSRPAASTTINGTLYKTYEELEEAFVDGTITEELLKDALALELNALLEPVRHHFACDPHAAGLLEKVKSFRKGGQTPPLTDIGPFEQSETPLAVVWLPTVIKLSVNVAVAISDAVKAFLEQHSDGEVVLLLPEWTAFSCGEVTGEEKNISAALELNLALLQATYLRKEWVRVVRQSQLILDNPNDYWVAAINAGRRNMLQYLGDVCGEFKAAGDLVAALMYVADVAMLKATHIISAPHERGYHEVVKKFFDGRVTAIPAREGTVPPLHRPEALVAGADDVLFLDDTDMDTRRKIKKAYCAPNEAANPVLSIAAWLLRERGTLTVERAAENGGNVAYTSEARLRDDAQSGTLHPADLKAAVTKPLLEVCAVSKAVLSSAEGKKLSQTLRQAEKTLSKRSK
# [10] = target: T4, Tyrosyl-tRNA synthetase, putative (Trypanosoma cruzi (strain CL Brener)); assay: Trypanosoma cruzi tyrosyl tRNA synthetase (TcYRS) SOP; assay type: functional; conditions: 30 µM
# [11] = target: Chromo domain-containing protein 1 (Saccharomyces cerevisiae (strain ATCC 204508 / S288c) (Baker's yeast)) (UniProt P32657); assay: ScCHD-1 Enzyme Inhibition Assay; assay type: functional; conditions: 30 µM; note: in the data most compounds retested in dose-response had high values
# Chain of Chromo domain-containing protein 1 (Saccharomyces cerevisiae (strain ATCC 204508 / S288c) (Baker's yeast)) (P32657 whole entry, the tested form may be a part): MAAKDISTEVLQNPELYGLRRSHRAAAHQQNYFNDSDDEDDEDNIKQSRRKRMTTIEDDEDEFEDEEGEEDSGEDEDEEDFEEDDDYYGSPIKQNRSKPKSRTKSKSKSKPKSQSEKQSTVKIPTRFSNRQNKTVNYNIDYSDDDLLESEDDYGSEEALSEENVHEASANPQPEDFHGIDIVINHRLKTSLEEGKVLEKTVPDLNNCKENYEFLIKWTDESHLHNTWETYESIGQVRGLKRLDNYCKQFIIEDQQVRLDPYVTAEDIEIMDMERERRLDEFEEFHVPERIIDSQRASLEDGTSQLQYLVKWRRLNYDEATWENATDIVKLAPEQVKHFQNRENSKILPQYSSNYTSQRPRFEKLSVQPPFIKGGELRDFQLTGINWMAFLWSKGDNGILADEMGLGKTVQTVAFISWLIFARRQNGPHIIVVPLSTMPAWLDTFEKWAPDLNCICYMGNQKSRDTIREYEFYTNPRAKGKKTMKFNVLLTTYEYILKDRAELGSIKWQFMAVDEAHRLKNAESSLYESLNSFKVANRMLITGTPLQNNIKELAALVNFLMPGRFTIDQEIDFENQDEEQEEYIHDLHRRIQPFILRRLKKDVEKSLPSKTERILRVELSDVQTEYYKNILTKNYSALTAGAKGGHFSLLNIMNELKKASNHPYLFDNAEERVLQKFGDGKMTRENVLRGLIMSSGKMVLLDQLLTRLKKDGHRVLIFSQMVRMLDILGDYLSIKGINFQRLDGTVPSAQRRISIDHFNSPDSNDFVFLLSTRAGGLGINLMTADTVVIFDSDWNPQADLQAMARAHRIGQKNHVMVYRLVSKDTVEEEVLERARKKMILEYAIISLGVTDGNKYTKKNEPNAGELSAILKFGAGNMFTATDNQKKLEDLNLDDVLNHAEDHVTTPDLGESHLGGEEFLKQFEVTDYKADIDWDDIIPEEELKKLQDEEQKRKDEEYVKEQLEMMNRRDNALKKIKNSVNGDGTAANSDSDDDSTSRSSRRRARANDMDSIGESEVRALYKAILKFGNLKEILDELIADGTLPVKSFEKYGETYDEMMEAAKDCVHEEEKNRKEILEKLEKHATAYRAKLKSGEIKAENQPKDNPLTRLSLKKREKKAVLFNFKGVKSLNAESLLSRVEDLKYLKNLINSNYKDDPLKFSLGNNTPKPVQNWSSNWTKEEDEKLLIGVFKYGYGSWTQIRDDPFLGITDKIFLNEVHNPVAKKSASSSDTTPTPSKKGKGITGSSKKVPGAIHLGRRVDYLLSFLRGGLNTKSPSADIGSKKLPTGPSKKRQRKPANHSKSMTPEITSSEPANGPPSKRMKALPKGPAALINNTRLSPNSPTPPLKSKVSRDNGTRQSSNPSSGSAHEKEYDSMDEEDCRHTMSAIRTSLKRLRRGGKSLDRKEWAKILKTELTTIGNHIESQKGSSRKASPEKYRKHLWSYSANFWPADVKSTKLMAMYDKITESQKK
# Chain of Protein translocase subunit SecA (Escherichia coli (strain K12)) (P10408 whole entry): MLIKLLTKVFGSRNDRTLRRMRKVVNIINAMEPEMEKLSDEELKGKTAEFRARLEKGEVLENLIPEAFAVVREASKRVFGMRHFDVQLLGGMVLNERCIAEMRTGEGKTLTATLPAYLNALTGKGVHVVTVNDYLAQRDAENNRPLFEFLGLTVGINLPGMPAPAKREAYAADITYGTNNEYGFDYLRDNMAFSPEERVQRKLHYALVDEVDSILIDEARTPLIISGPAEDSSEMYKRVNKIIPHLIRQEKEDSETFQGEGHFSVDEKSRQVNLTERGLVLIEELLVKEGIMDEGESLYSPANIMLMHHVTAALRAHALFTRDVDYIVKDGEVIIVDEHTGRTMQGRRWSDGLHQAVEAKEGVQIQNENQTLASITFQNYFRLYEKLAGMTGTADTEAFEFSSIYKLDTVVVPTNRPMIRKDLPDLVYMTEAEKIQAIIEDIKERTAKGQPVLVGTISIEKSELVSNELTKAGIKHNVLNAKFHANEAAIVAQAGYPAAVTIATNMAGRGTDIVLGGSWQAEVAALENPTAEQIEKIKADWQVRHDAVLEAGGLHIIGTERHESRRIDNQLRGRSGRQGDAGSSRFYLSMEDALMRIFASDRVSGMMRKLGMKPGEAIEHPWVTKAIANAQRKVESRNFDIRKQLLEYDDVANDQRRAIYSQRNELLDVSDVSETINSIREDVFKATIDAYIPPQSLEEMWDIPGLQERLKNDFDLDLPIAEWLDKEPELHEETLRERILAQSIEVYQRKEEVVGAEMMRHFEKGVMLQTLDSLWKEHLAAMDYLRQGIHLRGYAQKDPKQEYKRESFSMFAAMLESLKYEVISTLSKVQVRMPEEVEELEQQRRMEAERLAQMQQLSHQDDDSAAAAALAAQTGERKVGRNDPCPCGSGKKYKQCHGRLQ
SMILES,Percent Effect [1] [%],Percent Effect [2] [%],Percent Effect [3] [%],Percent Effect [4] [%],Percent Effect [5] [%],Percent Effect [6] [%],Percent Effect [7] [%],Percent Effect [8] [%],Percent Effect [9] [%],Percent Effect [10] [%],Percent Effect [11] [%]
O=C(CCc1cccnc1)N(Cc1ccsc1)CC1CCCO1 (stereo unspecified),-1.63,-2.7,-0.366,-2.41,1.93,1.91,10.3,-6.2,1.59,7.32,-3.52
CC(Cn1ccnc1)NC(=O)NCCc1ccccn1 (stereo unspecified),-1.01,21.1,-0.947,-4.27,1.69,-2.3,21.2,6.74,5.39,21.9,-8.97
COc1ccc(CNC(=O)NC2CCN(CC(F)F)CC2)cc1C,-6.96,5.41,-0.551,14.3,3.23,3.72,2.15,-4.85,4.3,13.6,-4.89
Cc1ccc(OCCC(=O)NC2CCc3nc(C)cn3C2)cc1 (stereo unspecified),-3.65,5.26,5.43,5.54,0.0974,-4.73,14.7,15.1,3.19,10.4,-1.61
Cn1ccnc1CN1CCN(Cc2ccccc2C#N)CC1,-5.61,18.4,-14.9,6.65,2.52,-0.719,6.34,5.87,12.3,18.5,-9.79
COCC1CN(C(=O)c2cccn2C)Cc2ncnn2C1 (stereo unspecified),-5.41,5.2,0.668,11.3,9.34,4.14,8.32,9.25,-2.15,11.1,3.71
